Measurements: PubChem BioAssay (NCATS)
Records with an inconclusive call do not appear. Active and inactive are the calls of the source. Unless noted, the call rests on the fitted dose curve; in most records, active means well fitted curve in the direction sought with a large enough effect; inconclusive means small, poorly fitted or top-dose-only effect, or another doubt; inactive means no such curve, though single readings can be large; an effect the other way counts as inactive or inconclusive.

Columns and labels:
[1] = target: Endonuclease 4 (Escherichia coli (strain K12)) (UniProt P0A6C1); experiment: Counterscreen for APE1 Inhibitors: qHTS Validation Assay for Inhibitors of Endonuclease IV (AID 1708); settings: E. coli endonuclease IV, DNA cleavage fluorescence; series mostly up to 57.1 µM
Outline: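 Conditions: 2 nM enzyme, 50 nM TAMRA/BHQ-2 substrate, pH 7.5 Tris buffer with 2 mM MgCl2, RT. Compound preincubation 15 min; readout three fluorescence reads 60 s apart, third-minus-first.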

[2] = qHTS for differential inhibitors of proliferation of Plasmodium falciparum line 7G8 (AID 1815); settings: Plasmodium falciparum 7G8 proliferation inhibition; series mostly up to 28.7 µM;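 further: parasite growth measured after three days of incubation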; further: potency means the concentration at half of the fitted maximal effect
[3] = qHTS for differential inhibitors of proliferation of Plasmodium falciparum line GB4 (AID 1816); settings: Potency: Plasmodium falciparum GB4 proliferation inhibition; series mostly up to 28.7 µM;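 further: parasite growth measured after 72 h incubation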; further: potency means the concentration at half of the fitted maximal effect
[4] = qHTS for differential inhibitors of proliferation of Plasmodium falciparum line 3D7 (AID 1876); further: potency means the concentration at half of the fitted maximal effect; settings: P. falciparum 3D7 proliferation inhibition; series mostly up to 28.7 µM
[5] = qHTS for differential inhibitors of proliferation of Plasmodium falciparum line D10 (AID 1877); settings: series mostly up to 28.7 µM;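 further: parasites grown with compound for 72 h before DNA staining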; further: potency means the concentration at half of the fitted maximal effect
[6] = qHTS for differential inhibitors of proliferation of Plasmodium falciparum line Dd2 (AID 1882); settings: Potency: Plasmodium falciparum Dd2 proliferation inhibition; series mostly up to 28.7 µM; further: nearly all actives have a fitted effect of over 65% in size; further: potency means the concentration at half of the fitted maximal effect
Outline: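 SYBR Green DNA fluorescence (ex 485, em 535 nm) after overnight lysis quantifies parasite growth; compound exposure lasted 72 h at 37 C on infected red cells at 2.5% hematocrit, 0.3% parasitemia (final). Artemisinin 0.29 uM and vehicle wells define normalization.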

[7] = qHTS for differential inhibitors of proliferation of Plasmodium falciparum line W2 (AID 1883); settings: Potency: Plasmodium falciparum W2 proliferation inhibition; series mostly up to 28.7 µM;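 further: parasites grown with compound for 72 h before lysis and staining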; further: potency means the concentration at half of the fitted maximal effect
[8] = qHTS for differential inhibitors of proliferation of Plasmodium falciparum line HB3 (AID 1886); settings: Potency: Plasmodium falciparum HB3 proliferation inhibition; series mostly up to 28.7 µM;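 further: parasites grown with compound for 72 h before SYBR Green readout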; further: potency means the concentration at half of the fitted maximal effect
[9] = target: Ferritin light chain (Equus caballus) (UniProt P02791); experiment: qHTS Validation Assay for Identification of Novel General Anesthetics (AID 2323); settings: horse apoferritin, anesthetic-site fluorescent probe displacement; series mostly up to 76.9 µM
Outline: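 Normalized fluorescence response, scaled between free 1-AMA and 1-AMA/apoferritin complex, fitted to a four-parameter Hill equation for concentration-effect values. Binding mix: 10 uM horse-spleen apoferritin, 50% saturated 1-AMA in PBS; read 380/535 nm after 10 min.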

[10] = target: ATP-dependent DNA helicase Q1 (Homo sapiens) (UniProt P46063); experiment: qHTS Validation Assay for Inhibitors of RecQ-Like Dna Helicase 1 (RECQ1) (AID 2353); settings: recombinant RECQ1 helicase DNA unwinding assay; series mostly up to 25.6 µM
Outline: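 RECQ1T1 50 nM; forked duplex (20 bp + 30-nt ss tails) 200 nM, ATP 2 mM final; pH 8.0, 2 mM MgCl2, 2.5 ug/ml poly(dI-dC); 15 min compound preincubation; discontinuous kinetic read over 2 h at RT.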

[11] = High Content Imaging Cell-Based qHTS for Inhibitors of the mTORC1 Signaling Pathway in MEF Cells (AID 2667); settings: series mostly up to 38.3 µM; further: potency means the concentration at half of the fitted maximal effect
Outline: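 Read-out is the share of phospho-rpS6-positive cells per well, from Hoechst-normalized Alexa-488 Ser235/236 staining imaged on IN Cell. Cells: WT Tsc2-expressing Tsc2-/-, p53-/- MEFs exposed to compound for 24 hrs.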

[12] = Cytometry Cell-Based qHTS for Inhibitors of the mTORC1 Signaling Pathway in MEF cells (AID 2668); settings: mTORC1 pathway readout; series mostly up to 38.3 µM; further: potency means the concentration at half of the fitted maximal effect
Outline: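 In MEFs grown in DMEM + 10% FBS, a 24 hrs compound exposure preceded imaging of phospho-rpS6 Ser235/236 by laser-scanning cytometry.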

[13] = Validation screen for inhibitors of Lassa infection (AID 463096; calls by dose curve; further: potency means the concentration at half of the fitted maximal effect); settings: Lassa virus infection, cell-based; series mostly up to 46.1 µM
[14] = Validation screen for small molecules that induce DNA re-replication in MCF 10A normal breast cells (AID 463097); settings: MCF 10A cells, DNA re-replication phenotype imaging; series mostly up to 46.1 µM; further: nearly all actives have a fitted effect of over 60% in size; further: potency means the concentration at half of the fitted maximal effect
Outline: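 Following 48 hr compound incubation (37 C, 5% CO2), MCF 10A cells receive Hoechst for 40 min at 37 C. Nuclei are then scanned (excitation 405 nm, emission 500-530 nm) for total fluorescence intensity.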

[15] = target: Ubiquitin carboxyl-terminal hydrolase 2 (Homo sapiens) (UniProt O75604); experiment: qHTS Validation Assay for Inhibitors of Ubiquitin-specific Protease USP2a Using CHOP2 as the Reporter (AID 463106); settings: USP2a cleavage of CHOP2 reporter, enzymatic; series mostly up to 38.3 µM
Outline: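 Fluorescence read-out at Ex 485nm/Em 531nm after 60min RT, following addition of 25nM Ub-CHOP2 plus 25nM reporter substrate to USP2 core (10nM) pretreated 30min with compound. Data normalized to NEM full inhibition; concentration-response curves fitted.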

[16] = target: DNA polymerase III PolC-type (Bacillus subtilis (strain 168)) (UniProt P13267); experiment: qHTS Validation Assay for the Inhibitors of DNA Replication in Gram-Positive Bacteria (AID 485295); settings: Gram-positive bacterial DNA replication assay; series mostly up to 57.1 µM;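 further: reconstituted holoenzyme with PolC plus beta clamp SSB and primase; PicoGreen fluorescence of double-stranded DNA made on primed circular M13 template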
Outline: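 Inhibition of DNA synthesis by the reconstituted PolC holoenzyme, monitored through PicoGreen staining of dsDNA formed from ssM13Gori, dNTPs and NTPs, with compound preincubation and room-temperature reaction.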

[17] = qHTS Validation Assay to Find Inhibitors of Chronic Active B-Cell Receptor Signaling (AID 485345; active means well fitted curve in the direction sought with a large enough effect in the main read-out, with a control signal flat, not every such curve was filed as active); settings: ABC-DLBCL cells, chronic BCR signaling reporter, CBG luciferase; series mostly up to 46.1 µM
Outline: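 TMD8 ABC-DLBCL cells stably carrying doxycycline-inducible IkappaBalpha–green luciferase fusion plus unfused red luciferase; compounds 46 uM to 3 nM, 4 h at 37C with doxycycline. Corrected green/red luminescence ratio normalized to 10 uM MG-132 and basal cell wells; curves fitted.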

[18] = qHTS Assay for Modulators of Human Peripheral Myelin Protein 22 (PMP22) Expression/Activity (AID 1967; active means well fitted curve in the direction sought with a large enough effect in the signal ratio; the % refers to the signal ratio); settings: Cell-based PMP22 reporter, dual-color luciferase ratio, mouse Pmp22 promoter in mouse Schwann cells; series mostly up to 115 µM
Outline: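 Engineered MSC80 cells, Pmp22-promoter green and EF-alpha red luciferase reporters; 24h compound treatment at 37 °C. Concentration-response fits on green, red and ratio signals, each overlap-corrected, with %Activity normalized to untreated wells.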

[19] = qHTS Assay for Identification of Small Molecule Inducers of Hypoxia Response (AID 2120; active means well fitted curve in the direction sought with a large enough effect in the signal ratio, with a control signal flat, not every such curve was filed as active; the % refers to the signal ratio); settings: hypoxia response reporter cells, beta-lactamase ratio readout; series mostly up to 104 µM
Outline: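 Reporter induction read as the CCF4 blue/green (460nm/530nm) emission ratio after 2.5 h dye loading at room temperature. ME-180 HRE-beta-lactamase cells received titrated compounds for 17 h at 37 degrees Celsius; AC50 values derived.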

[20] = target: RecQ-like DNA helicase BLM (Homo sapiens) (UniProt P54132); experiment: qHTS Validation Assay for Inhibitors of Bloom's syndrome helicase (BLM) (AID 2364); settings: BLM helicase DNA unwinding, fluorescence, in vitro; series mostly up to 57.1 µM
Outline: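 50 nM BLM preincubated 15 min at room temperature with compound in pH 8.0 Tris buffer containing 2.5 ug/ml poly(dI-dC); started with 200 nM TAMRA/BHQ-2 forked duplex and 2 mM ATP (final). Unwinding read as TAMRA fluorescence increase, two reads 2 h apart.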

Measured: Potency

Sequence of Ferritin light chain (Equus caballus) (P02791 2-175 limits assumed): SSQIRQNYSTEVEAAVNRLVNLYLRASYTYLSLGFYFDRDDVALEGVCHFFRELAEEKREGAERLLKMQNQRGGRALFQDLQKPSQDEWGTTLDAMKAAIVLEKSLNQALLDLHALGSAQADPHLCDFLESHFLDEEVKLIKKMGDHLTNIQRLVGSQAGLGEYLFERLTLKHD
Sequence of DNA polymerase III PolC-type (Bacillus subtilis (strain 168)) (P13267 whole entry, looked up): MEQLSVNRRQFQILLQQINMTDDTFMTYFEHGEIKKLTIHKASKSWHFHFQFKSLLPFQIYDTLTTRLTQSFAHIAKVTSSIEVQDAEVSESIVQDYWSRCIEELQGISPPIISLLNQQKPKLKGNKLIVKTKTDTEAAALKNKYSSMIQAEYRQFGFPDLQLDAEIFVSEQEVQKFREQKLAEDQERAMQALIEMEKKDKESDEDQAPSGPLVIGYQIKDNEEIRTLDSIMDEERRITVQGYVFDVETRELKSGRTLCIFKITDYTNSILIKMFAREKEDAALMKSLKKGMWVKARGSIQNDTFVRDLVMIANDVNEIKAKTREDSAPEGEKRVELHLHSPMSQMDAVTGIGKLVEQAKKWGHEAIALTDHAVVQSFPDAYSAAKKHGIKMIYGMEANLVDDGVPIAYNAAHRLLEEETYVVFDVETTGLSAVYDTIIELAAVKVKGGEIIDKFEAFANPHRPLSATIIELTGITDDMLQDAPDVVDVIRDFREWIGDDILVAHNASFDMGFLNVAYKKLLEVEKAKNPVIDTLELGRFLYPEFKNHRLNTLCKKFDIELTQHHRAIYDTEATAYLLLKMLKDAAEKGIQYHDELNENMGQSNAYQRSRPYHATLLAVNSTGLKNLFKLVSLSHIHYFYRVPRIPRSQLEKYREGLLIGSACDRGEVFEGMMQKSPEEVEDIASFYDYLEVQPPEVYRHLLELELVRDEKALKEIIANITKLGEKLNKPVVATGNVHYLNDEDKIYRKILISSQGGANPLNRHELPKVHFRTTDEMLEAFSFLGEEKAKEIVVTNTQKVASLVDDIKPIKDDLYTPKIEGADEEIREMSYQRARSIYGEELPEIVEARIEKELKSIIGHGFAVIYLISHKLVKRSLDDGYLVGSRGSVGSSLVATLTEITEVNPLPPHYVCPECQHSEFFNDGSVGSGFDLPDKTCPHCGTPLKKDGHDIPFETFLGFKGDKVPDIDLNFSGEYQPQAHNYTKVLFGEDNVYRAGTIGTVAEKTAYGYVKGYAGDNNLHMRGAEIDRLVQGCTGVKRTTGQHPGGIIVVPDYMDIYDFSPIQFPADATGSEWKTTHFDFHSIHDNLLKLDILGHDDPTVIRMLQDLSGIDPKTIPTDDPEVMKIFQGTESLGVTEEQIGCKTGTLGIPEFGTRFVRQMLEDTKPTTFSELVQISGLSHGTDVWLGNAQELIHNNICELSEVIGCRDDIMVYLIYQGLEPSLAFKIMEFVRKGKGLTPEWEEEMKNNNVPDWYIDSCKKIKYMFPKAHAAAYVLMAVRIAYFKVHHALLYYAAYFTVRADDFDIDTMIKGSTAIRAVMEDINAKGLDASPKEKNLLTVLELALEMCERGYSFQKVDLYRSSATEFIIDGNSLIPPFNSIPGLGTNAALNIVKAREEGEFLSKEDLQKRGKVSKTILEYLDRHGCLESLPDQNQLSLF
Sequence of Ubiquitin carboxyl-terminal hydrolase 2 (Homo sapiens) (O75604 whole entry, looked up): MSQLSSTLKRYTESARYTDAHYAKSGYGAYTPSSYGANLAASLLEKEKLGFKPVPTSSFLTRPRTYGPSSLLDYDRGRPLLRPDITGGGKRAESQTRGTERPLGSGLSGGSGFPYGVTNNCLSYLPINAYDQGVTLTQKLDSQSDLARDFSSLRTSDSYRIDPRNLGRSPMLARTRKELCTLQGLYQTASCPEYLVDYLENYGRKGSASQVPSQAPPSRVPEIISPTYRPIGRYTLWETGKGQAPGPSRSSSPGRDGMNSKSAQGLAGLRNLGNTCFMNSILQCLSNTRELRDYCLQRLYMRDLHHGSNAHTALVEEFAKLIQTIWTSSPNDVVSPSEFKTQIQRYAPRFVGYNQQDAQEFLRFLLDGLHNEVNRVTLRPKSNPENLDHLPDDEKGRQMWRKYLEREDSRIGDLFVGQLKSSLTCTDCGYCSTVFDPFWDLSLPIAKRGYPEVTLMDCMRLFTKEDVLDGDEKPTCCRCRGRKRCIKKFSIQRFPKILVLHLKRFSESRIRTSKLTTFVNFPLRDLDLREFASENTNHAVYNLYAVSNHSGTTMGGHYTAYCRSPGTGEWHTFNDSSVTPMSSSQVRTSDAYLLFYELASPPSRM
Sequence of ATP-dependent DNA helicase Q1 (Homo sapiens) (P46063 whole entry, looked up): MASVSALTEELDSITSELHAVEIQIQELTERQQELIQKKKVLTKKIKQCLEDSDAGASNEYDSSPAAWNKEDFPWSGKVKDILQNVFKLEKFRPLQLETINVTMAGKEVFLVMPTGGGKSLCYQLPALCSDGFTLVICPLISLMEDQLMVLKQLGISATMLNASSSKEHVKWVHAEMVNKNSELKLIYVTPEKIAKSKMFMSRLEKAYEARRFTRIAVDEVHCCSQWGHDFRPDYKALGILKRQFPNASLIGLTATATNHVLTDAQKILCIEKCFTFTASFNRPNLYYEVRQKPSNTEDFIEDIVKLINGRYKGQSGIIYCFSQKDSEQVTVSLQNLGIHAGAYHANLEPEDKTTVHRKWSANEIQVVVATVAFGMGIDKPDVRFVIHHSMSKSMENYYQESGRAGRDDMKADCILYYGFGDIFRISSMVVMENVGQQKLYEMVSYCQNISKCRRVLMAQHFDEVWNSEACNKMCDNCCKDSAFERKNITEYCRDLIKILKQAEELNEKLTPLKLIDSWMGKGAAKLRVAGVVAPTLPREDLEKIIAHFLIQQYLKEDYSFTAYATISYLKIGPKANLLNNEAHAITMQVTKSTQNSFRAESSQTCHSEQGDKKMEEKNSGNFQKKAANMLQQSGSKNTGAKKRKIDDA
Sequence of RecQ-like DNA helicase BLM (Homo sapiens) (P54132 whole entry, looked up): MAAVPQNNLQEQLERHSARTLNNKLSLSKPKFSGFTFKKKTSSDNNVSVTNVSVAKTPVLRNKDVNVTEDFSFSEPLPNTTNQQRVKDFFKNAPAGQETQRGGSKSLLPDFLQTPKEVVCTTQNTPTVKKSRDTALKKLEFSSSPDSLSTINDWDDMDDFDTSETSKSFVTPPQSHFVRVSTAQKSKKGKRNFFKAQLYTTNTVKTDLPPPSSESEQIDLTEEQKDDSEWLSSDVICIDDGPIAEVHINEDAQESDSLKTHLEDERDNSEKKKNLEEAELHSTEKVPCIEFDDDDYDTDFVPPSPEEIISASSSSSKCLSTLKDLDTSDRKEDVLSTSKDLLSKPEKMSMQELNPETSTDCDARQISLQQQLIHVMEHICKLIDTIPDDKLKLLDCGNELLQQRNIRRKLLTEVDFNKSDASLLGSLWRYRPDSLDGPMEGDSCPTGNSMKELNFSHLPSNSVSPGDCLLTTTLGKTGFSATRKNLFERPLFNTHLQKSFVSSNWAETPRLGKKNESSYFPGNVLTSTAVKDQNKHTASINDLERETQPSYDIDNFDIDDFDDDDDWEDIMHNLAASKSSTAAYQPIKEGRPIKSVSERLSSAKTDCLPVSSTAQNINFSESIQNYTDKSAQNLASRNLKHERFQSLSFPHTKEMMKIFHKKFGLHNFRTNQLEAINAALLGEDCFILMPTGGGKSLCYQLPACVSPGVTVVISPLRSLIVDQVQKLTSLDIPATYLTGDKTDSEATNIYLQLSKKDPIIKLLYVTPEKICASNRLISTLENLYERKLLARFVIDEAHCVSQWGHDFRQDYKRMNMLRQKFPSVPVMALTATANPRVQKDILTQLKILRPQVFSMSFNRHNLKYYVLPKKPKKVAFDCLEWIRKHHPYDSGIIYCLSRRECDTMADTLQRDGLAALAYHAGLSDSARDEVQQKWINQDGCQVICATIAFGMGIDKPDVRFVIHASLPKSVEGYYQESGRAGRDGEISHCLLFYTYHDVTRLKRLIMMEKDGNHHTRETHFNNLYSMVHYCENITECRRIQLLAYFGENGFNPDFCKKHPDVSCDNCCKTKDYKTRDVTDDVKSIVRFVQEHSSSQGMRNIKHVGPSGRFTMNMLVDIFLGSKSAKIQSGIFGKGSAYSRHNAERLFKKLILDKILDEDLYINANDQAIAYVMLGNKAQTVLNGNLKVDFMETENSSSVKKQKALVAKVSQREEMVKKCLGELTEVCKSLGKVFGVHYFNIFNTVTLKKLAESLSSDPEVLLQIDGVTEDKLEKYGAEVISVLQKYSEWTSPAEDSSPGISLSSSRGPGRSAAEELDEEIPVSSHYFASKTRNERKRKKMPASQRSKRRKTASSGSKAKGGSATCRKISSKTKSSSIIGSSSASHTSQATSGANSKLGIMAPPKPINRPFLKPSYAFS

Cc1ncc(CNC(=O)N(CCCl)N=O)c(N)n1
not listed: [18] | [19] | [20]
inactive: all other assays above

C=C(C)[C@H]1Cc2c(ccc3c2O[C@@H]2COc4cc(OC)c(OC)cc4[C@@H]2C3=O)O1
inactive: [1] | [6] | [10] | [15] | [16]
active: [2] 11.2 µM | [3] 12.6 µM | [7] 8.91 µM | [11] 0.0465 µM | [12] 0.0585 µM | [13] 5.62 µM | [14] 1.41 µM

Cc1c(OCC(F)(F)F)ccnc1CS(=O)c1nc2ccccc2[nH]1 (stereo unspecified)
active: [2] 8.91 µM | [3] 10 µM | [4] 11.2 µM | [5] 12.6 µM | [7] 10 µM | [8] 11.2 µM

CCn1cc(C(=O)O)c(=O)c2ccc(C)nc21
inactive: [1] | [18] | [9] | [10] | [13] | [14]

c1ccc2c(c1)OCC(C1=NCCN1)O2 (stereo unspecified)
inactive: [1] | [5] | [9] | [10] | [15] | [16]
active: [2] 8.91 µM | [7] 12.6 µM | [11] 6.56 µM | [12] 4.65 µM | [13] 20 µM | [14] 7.94 µM

O=c1[nH]c2ccccc2n1C1CCN(CCCC(c2ccc(F)cc2)c2ccc(F)cc2)CC1
inactive: [10] | [15]
active: [2] 3.98 µM | [3] 8.91 µM | [4] 3.16 µM | [5] 7.08 µM | [6] 10 µM | [7] 2.82 µM | [8] 5.62 µM | [11] 16.5 µM

CNCC(O)c1ccc(O)cc1 (stereo unspecified)
not listed: [18] | [20]
inactive: all other assays above

Fc1ccc(C(OCCN2CCN(CCCc3ccccc3)CC2)c2ccc(F)cc2)cc1
active: [2] 3.98 µM | [3] 3.98 µM | [4] 7.08 µM | [5] 12.6 µM | [6] 7.94 µM | [7] 2.82 µM | [8] 4.47 µM | [12] 18.5 µM | [14] 12.6 µM
inactive: [10] | [15] | [16]

CCCC(C)(COC(N)=O)COC(=O)NC(C)C (stereo unspecified)
not listed: [18]
inactive: all other assays above

COc1ccc(Cc2nccc3cc(OC)c(OC)cc23)cc1OC
inactive: [2] | [14]

CC(COc1ccccc1)N(CCCl)Cc1ccccc1 (stereo unspecified)
active: [2] 7.94 µM

COC[C@H]1OC(=O)c2coc3c2[C@@]1(C)C1=C(C3=O)C2CCC(=O)[C@@]2(C)C[C@H]1OC(C)=O (stereo partly specified)
active: [4] 12.6 µM
